Screening results as filed in PubChem BioAssay.
Sm TGR inh – qHTS Assay for the Inhibitors of Schistosoma Mansoni Peroxiredoxins; purified TGR, DTNB reduction, TNB absorbance 405 nm; 3% of 360,000 active; AID 485364, 2010; Potency, µM (series often up to 114 µM), for the others: top-dose activity change, negative = inhibition, actives largely listed as inhibitors; note: potency is the fitted concentration of half-maximal effect; % is set by controls: 0 for no effect and ±100 for the full control effect; nearly all actives have a fitted effect of over 60% in size
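Kinetic colorimetric format: TGR-catalysed, NADPH-driven DTNB reduction monitored via TNB absorbance. Enzyme dispensed at 20 nM; compound exposure 15 min at room temperature before reaction start.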
Tb PYK inh – qHTS of Trypanosoma Brucei Inhibitors | 0.12% of 410,000 active | pyruvate kinase (Trypanosoma brucei), Q57TT1 | TbPYK enzyme, Kinase-Glo Plus ATP luminescence, 45 min | Potency, µM (highest dose often 76.8 µM), without a hit: at the top dose activity, negative = inhibition, hits mostly inhibitors; note: potency is the fitted concentration of half-maximal effect; % is set by controls: 0 for no effect and ±100 for the full control effect; nearly all actives have a fitted effect of over 50% in size
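Enzyme and substrate buffer are dispensed first and compound is pin-transferred. ADP at 130 uM final then starts the reaction, which runs 45 min at room temperature. Detection reagent is added for 10 min before luminescence is imaged.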
LmPK inh – qHTS Assay for Inhibitors of Leishmania Mexicana Pyruvate Kinase (LmPK); 0.37% of 290,000 active; purified LmPK, Kinase-Glo ATP luminescence, 1 h; AID 1721, 2009; Potency, µM (titrated, usually from 57.5 µM), without a hit: at the highest dose activity change, negative = inhibition, most hits filed as inhibitors; Q27686; note: potency is the fitted concentration of half-maximal effect; % is set by controls: 0 for no effect and ±100 for the full control effect
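0.1 nM LmPK, 0.5 mM PEP, 0.1 mM ADP; 50 mM imidazole pH 7.2, 7 mM MgCl2, 50 mM KCl; 1 h RT. Kinase-Glo luminescence readout, normalized to no-enzyme (full inhibition) and uninhibited wells.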
Giardia FBPA inh – qHTS Assay for Inhibitors of Fructose-1,6-bisphosphate Aldolase from Giardia Lamblia | Potency, µM (top dose mostly 59.6 µM), for inactives: at the top dose activity, negative = inhibition, usual class: inhibitors | 0.71% of 290,000 active | purified Giardia FBPA | A8B2U2; note: potency is the fitted concentration of half-maximal effect; % is set by controls: 0 for no effect and ±100 for the full control effect; nearly all actives have a fitted effect of over 55% in size
Target sequence (A8B2U2 whole entry, looked up): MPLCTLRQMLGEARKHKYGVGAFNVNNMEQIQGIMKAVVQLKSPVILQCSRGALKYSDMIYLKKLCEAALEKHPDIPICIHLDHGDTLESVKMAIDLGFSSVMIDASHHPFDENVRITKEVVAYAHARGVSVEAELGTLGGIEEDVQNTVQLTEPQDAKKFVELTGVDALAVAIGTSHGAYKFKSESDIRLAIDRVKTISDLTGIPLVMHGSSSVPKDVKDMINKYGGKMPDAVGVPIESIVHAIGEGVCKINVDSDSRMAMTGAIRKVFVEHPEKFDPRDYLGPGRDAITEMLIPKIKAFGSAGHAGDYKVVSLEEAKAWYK
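40 nM FBPA preincubated 10 min at RT with compound (up to 57.5 uM final), then substrate plus GAPDH/TPI/NAD/arsenate coupling and diaphorase/resazurin added. Fluorescence read after 20 min at RT, 525/598 nm.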
Cycloheximide cs – Cycloheximide Counterscreen for Small Molecule Inhibitors of Shiga Toxin; cell reporter, cycloheximide protein synthesis inhibition counterscreen; max response, %; 12% of 300,000 active; in the data active = max response mostly above about 13%, no sharp cut-off; inactive = mostly below about 14%; note: read at 38.3 µM for the half of the compounds with a filed dose; 0% is about no effect
Shiga inhibitor – A qHTS for Small Molecule Inhibitors of Shiga Toxin | inhibition, % at 38.7 µM | Vero cells, Shiga toxin protein synthesis inhibition reporter | AID 2315, 2010 | 9.2% of 290,000 active; in the data active = inhibition mostly above about 28%, no sharp cut-off; inactive = mostly below about 43%; note: 0% is about no effect
* hit, by the source's call; ? = inconclusive; . = no result shown; + = active, no number; [ ] = another dose, or the depositor's remark. Only a selection was taken, and hits are over-represented in it overall. Unless noted, calls come from the whole dose curve; as a rule, active = well fitted curve in the direction sought with a large enough effect; inconclusive = small, poorly fitted or top-dose-only effect, or another doubt; inactive = no such curve, though single readings can be large; an effect the other way counts as inactive or inconclusive.

SMILES	Sm TGR inh	Tb PYK inh	LmPK inh	Giardia FBPA inh	Cycloheximide cs	Shiga inhibitor
CC[C@H](C)[C@H](NC(=O)[C@H](Cc1ccc(O)cc1)NC(=O)[C@@H](NC(=O)[C@H](CCCN=C(N)N)NC(=O)[C@@H](N)CC(=O)O)C(C)C)C(=O)N[C@@H](Cc1cnc[nH]1)C(=O)N1CCC[C@H]1C(=O)O	.	.	.	-4%	-2	-3
CCOc1ccc(NC(=O)CSc2nccn2C2CCCC2)cc1	6%	-5%	.	.	.	.
COc1ccc2[nH]c(=O)c(CN(Cc3nnnn3Cc3ccccc3)CC3CCCO3)cc2c1 (configuration not stated)	0%	-1%	1%	-12%	-2	-4
COc1ccc(-c2nc(C)c(CCNS(=O)(=O)c3cc(C)c(C)cc3C)s2)cc1	0%	-3%	.	.	.	.
COCc1c(C(=O)N/N=C(/C)c2ccc(OCc3ccccc3)cc2)nnn1-c1nonc1N	-31%	2%	4%	1%	23*	97*
COc1ccccc1/C=C/c1nc(S(=O)(=O)c2ccccc2)c(N(C)C)o1	10µM*	70%	6%	-3%	-1	28
CN(C(=O)c1cc(-n2cnnc2)ccc1Cl)c1ccccc1	-9%	-10%	2%	2%	17*	43*
COc1cc2ccccc2cc1C(=O)Nc1ccc(N2CCN(C(=O)C(C)C)CC2)cc1	-1%	-2%	5%	.	-3	20
COc1ccc(-c2noc(CC(=O)Nc3ccc(F)cc3F)n2)cc1	2%	3%	.	.	.	.
CC(O)c1cccc2cc(C(O)CNC(C)(C)C)oc12 (configuration not stated)	.	.	.	-2%	-10	-9
O=c1c(CCc2ccccc2)nc2cnc(N3CCOCC3)nc2n1C1CC1	.	.	.	-20%	.	.
O=C(COC(=O)c1cccnc1Nc1ccccc1F)NC1CC1	-3%	7%	-1%	3%	14*	28
O=C(/C=C/c1ccc2c(c1)OCO2)Nc1nc2ccccc2s1	0%	-12%	3%	1%	41*	62*
Cc1n[nH]c(C)c1CN(C)C(=O)c1cc(COc2ccc(F)c(F)c2)on1	-23%	-9%	9%	1%	10	11
O=C(NCCc1ccc(Cl)cc1)c1cnccn1	-1%	1%	5%	-5%	17*	9
CSc1nn(CCc2ccncc2)c(=S)s1	35µM*	-8%	1%	?	-2	-12
Cc1ccc(OCC(=O)Nc2cccc(C(=O)OCc3cc(=O)n4nc(C)sc4n3)c2)cc1	3%	1%	.	.	.	.
COc1ccc(NC(=O)c2oc3ccccc3c2NC(=O)C23CC4CC(CC(C4)C2)C3)c(OC)c1	-1%	1%	.	.	.	.
Cc1ccc(C)c(N2CCN(S(=O)(=O)c3ccc(F)c(C(=O)Nc4ccc(Cl)cc4Cl)c3)CC2)c1	-11%	-4%	.	.	.	.
COc1ccc(-n2c(=O)cc(N3CCN(c4ccccc4)CC3)[nH]c2=O)cc1	-2%	6%	-2%	2%	60*	-12
Cc1ccc(C(=O)OC(C)C(=O)c2cc(C)c(C)cc2C)o1 (configuration not stated)	0%	0%	2%	.	20*	27
Cc1[nH]n(-c2ccccc2)c(=O)c1N=Nc1ccccc1	.	1%	-1%	-25%	23*	48
O=S(=O)(c1ccc(Nc2ccc(-c3ccc4c(c3)OCCO4)nn2)cc1)N1CCCC1	4%	3%	2%	2%	54*	35
O=C(CCn1c(=O)oc2ccccc21)Nc1ccc2c(c1)OCCO2	11%	-4%	4%	-9%	71*	80*
CCc1ccc(Nc2ncc3c(n2)CC(c2ccc(OC)cc2)CC3=O)cc1 (configuration not stated)	11%	-15%	-3%	6%	-4	-16
SMILES	Sm TGR inh	Tb PYK inh	LmPK inh	Giardia FBPA inh	Cycloheximide cs	Shiga inhibitor
CN[C@@H](CO)C(=O)NC[C@H]1O[C@@H](n2cnc3c(=O)[nH]c(N)nc32)[C@H](O)[C@@H]1O	.	0%	.	.	.	.
COc1cc(Cl)ccc1OCc1cc(C(=O)N2CCCCC2c2cccnc2)no1 (configuration not stated)	-15%	-6%	7%	-11%	17*	32
Nc1ccc(/C=C/C(=O)c2ccco2)cc1	-25%	-4%	-22%	-9%	69*	+
CCCC(=O)Nc1nnc(-c2ccc3c(c2)OCCO3)o1	2%	3%	-2%	-20%	31*	58*
O=C(c1ccccc1F)N(Cc1cccs1)C1CCS(=O)(=O)C1 (configuration not stated)	3%	2%	0%	-5%	-4	-14
N#C/C(=C\c1ccc2c(c1)OCO2)C(N)=S	-8%	-3%	2%	-18%	-2	-7
O=C(/C=C/c1ccccc1Cl)NCCc1ccc(F)cc1	-5%	-2%	3%	1%	24*	93*
C/C(=N\NC(=S)Nc1cccc(C)c1)c1cccc(N)c1	-7%	-10%	-1%	10%	17	34
CCN(CC)c1ccc(/C=C(\C#N)C(N)=O)cc1	-8%[57.1 µM]	4%	-2%	1%	29*	71
CC(C)c1ccc(C2c3c(-c4ccccc4O)n[nH]c3C(=O)N2CCc2ccccc2)cc1 (configuration not stated)	11%	-5%	.	.	.	.
Cn1ccc(C(=O)Nc2sc3c(c2C(N)=O)CCCCC3)n1	-10%	?	-20%	.	57*	99*
O=C(N/N=C/c1ccccn1)c1ccc(N/N=C/c2ccccn2)cc1	-3%	-8%	-5%	?	29*	63*
COc1cc(CN(C(=O)c2oc3ccccc3c2C)C2CCS(=O)(=O)C2)cc(OC)c1OC (configuration not stated)	11%	0%	.	.	.	.
O=C1NC(=S)S/C1=C\C=C\c1ccc([N+](=O)[O-])o1	2.2µM*	-19%	-13%	-20%	80*	92*
Cc1occc1C(=O)Nc1ccc2c(c1)OCCO2	-2%	-17%	13µM*	-24%	107*	100*
CC(C)Oc1cccc(C(=O)Nc2ccc(CN3CCOCC3)cc2)c1	-4%	-14%	2%	-1%	16*	18
Cc1ccc(-n2ncc3c(Nc4cccc(C)c4C)ncnc32)cc1	1%	-3%	.	.	.	.
CC1CCN(C(=O)Cn2cc(SCc3ccccc3)c3ccccc32)CC1	-1%	18%	.	.	.	.
CCCCCC(=O)c1c(C)[nH]c(C(=O)OCC)c1C	-22%	-9%	1%	-2%	17*	104*
Cc1ccccc1NC(=O)c1sc(Cl)nc1C	-2%	1%	0%	-1%	-6	-14
COC(=O)CN(C)C(=O)c1ccc2nc(Cc3cccc(Cl)c3)oc2c1	7%	5%	-1%	23%	51*	.
S=C(NCCc1ccccc1)Nc1ccccn1	?	?	-1%	-1%	39*	92*
